In PubChem BioAssay (Tox21):
Records with an inconclusive call do not appear. The source made the active and inactive calls. Unless noted, the call rests on the fitted dose curve.

Columns and labels:
[1] = qHTS assay to identify small molecule agonists of the peroxisome proliferator-activated receptor delta (PPARd) signaling pathway - cell viability counter screen (AID 743211; active means well fitted curve in the direction sought with a large enough effect in the repeat runs; an effect the other way counts as inactive or inconclusive; further: nearly all actives have a fitted effect of over 55% in size)
In short: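 qHTS cell viability: PPARd-bla HEK293H; 17 h cpd, 37C; CellTiter-Glo, luminescence at 30 min RT.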

[2] = molecular target: Peroxisome proliferator-activated receptor delta (Homo sapiens) (UniProt Q03181); experiment: qHTS assay to identify small molecule agonists of the peroxisome proliferator-activated receptor delta (PPARd) signaling pathway (AID 743212);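 further: HEK293H cells with PPARd UAS beta-lactamase reporter GeneBLAzer system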
Sequence of Peroxisome proliferator-activated receptor delta (Homo sapiens) (Q03181 whole entry, looked up): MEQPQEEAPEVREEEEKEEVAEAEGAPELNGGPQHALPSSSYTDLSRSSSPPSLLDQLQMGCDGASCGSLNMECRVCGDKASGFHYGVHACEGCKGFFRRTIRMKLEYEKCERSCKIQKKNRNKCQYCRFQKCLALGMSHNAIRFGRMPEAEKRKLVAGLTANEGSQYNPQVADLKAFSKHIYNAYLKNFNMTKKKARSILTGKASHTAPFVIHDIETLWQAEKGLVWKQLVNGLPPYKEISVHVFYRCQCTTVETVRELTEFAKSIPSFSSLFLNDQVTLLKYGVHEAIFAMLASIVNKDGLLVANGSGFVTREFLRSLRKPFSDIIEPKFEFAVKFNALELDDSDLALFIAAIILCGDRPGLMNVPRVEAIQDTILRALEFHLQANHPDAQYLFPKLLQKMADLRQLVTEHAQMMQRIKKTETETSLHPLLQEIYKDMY
In short: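 Steps: seed PPARd-bla HEK293H cells; incubate 5 h, 37 C, 5% CO2; add compounds in DMSO; incubate, 37 C; add LiveBLAzer B/G FRET substrate; hold 2 h at room temperature; measure fluorescence.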

[3] = molecular target: Peroxisome proliferator-activated receptor delta (Homo sapiens) (UniProt Q03181); experiment: qHTS assay to identify small molecule antagonists of the peroxisome proliferator-activated receptor delta (PPARd) signaling pathway (AID 743215; active means well fitted inhibition curve with a large enough effect in the signal ratio in the repeat runs, not every such curve was filed as active; the % refers to the signal ratio;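 further: cells stimulated with agonist L165041 at 300 nM final during compound exposure; series mostly up to about 62 µM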)
In short: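 Here, a reporter line (HEK293H, beta-lactamase under a UAS) measures PPARd signaling. Compounds are tested against agonist L165041 at 300 nM final concentration over 17 h at 37 C, with fluorescence read after substrate.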

[4] = qHTS assay to identify small molecule agonists of the farnesoid-X-receptor (FXR) signaling pathway - cell viability counter screen (AID 743218; active means well fitted curve in the direction sought with a large enough effect in the repeat runs; an effect the other way counts as inactive or inconclusive; further: nearly all actives have a fitted effect of over 45% in size)
In short: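 Quantitative HTS counter screen measuring ATP-based viability via CellTiter-Glo luminescence in HEK 293T cells carrying a UAS-driven beta-lactamase reporter, after 16 h compound exposure at 37 C.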

[5] = qHTS assay to identify small molecule antagonists of the farnesoid-X-receptor (FXR) signaling pathway - cell viability counter screen (AID 743221; active means well fitted cell-killing curve with a large enough effect in the repeat runs, not every such curve was filed as active; further: nearly all actives have a fitted effect of over 50% in size)
In short: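 After a 5 h settling period, FXR-bla HEK 293T cells receive compound and chenodeoxycholic acid (50 uM final) and incubate 16 h at 37 C; CellTiter-Glo luminescence, read after 30 min at room temperature, reports cell viability.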

[6] = molecular target: Vitamin D3 receptor (Homo sapiens) (UniProt P11473); experiment: qHTS assay to identify small molecule agonists of the vitamin D receptor (VDR) signaling pathway (AID 743222)
Sequence of Vitamin D3 receptor (Homo sapiens) (P11473 whole entry, looked up): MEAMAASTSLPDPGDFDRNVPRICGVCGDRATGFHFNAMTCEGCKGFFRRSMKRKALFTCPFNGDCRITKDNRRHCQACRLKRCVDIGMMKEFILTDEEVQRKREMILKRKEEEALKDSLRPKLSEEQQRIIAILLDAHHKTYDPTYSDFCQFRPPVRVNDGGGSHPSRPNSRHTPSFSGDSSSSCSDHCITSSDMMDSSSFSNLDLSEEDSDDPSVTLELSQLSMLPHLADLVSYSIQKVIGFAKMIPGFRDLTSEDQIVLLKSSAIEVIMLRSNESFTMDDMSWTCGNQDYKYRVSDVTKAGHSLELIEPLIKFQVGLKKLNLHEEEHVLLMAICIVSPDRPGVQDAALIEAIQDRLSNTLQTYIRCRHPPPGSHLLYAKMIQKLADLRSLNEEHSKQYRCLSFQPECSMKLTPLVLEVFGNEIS
In short: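 Tox21 cell reporter format: VDR-bla line, 16 h compound exposure in 5% CO2 at 37C, then fluorescence intensity after 2 h with LiveBLAzer B/G FRET substrate.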

[7] = molecular target: Vitamin D3 receptor (Homo sapiens) (UniProt P11473); experiment: qHTS assay to identify small molecule antagonists of the vitamin D receptor (VDR) signaling pathway (AID 743223; active means well fitted inhibition curve with a large enough effect in the signal ratio in the repeat runs, not every such curve was filed as active; the % refers to the signal ratio)
In short: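 Reporter line VDR-bla; stimulus 1alpha,25-(OH)2 vitamin D3, 3 nM final; compound co-addition, 16 h 37C/5% CO2; LiveBLAzer B/G substrate 2 h RT; fluorescence intensity.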

[8] = qHTS assay to identify small molecule antagonists of the vitamin D receptor (VDR) signaling pathway - cell viability counter screen (AID 743225; active means well fitted curve in the direction sought with a large enough effect in the repeat runs; an effect the other way counts as inactive or inconclusive; further: nearly all actives have a fitted effect of over 50% in size)
In short: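 Parallel cytotoxicity test: VDR-UAS-bla HEK 293T, 3 nM (final) 1-alpha,25-dihydroxyvitamin D3 with test compound, 16 h, 37C. Endpoint is CellTiter-Glo luminescence in the same wells.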

[9] = qHTS assay to identify small molecule agonists of the NFkB signaling pathway (AID 1159509; active means well fitted curve in the direction sought with a large enough effect in the signal ratio in the repeat runs, not every such curve was filed as active; the % refers to the signal ratio; further: series mostly up to about 61 µM)
In short: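 Readout: FRET fluorescence, 405 nm excitation, 460/530 nm emission; beta-lactamase expression disrupts FRET. Cells: ME-180 stably carrying NF-kB-driven bla reporter. Compound exposure 5 hr, 37 C, 5% CO2.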

[10] = qHTS assay to identify small molecule agonists of the NFkB signaling pathway - cell viability counter screen (AID 1159515); further: series mostly up to about 61 µM; nearly all actives have a fitted effect of over 55% in size
In short: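 Tox21 library compounds were tested for cytotoxicity against NFkB-bla ME-180 cells during a 5 hr exposure at 37 C. CellTiter-Glo luminescence served as the viability read-out.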

[11] = qHTS assay to identify small molecule agonists of the endoplasmic reticulum stress response signaling pathway (AID 1159516; active means well fitted activation curve with a large enough effect in the signal ratio in the repeat runs, not every such curve was filed as active; the % refers to the signal ratio)
In short: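 Fluorescence at 460 and 530 nm (405 nm excitation) reports beta-lactamase from an ER stress response element in HeLa cells treated 5 hr at 37 C.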

[12] = qHTS assay to identify small molecule agonists of the endoplasmic reticulum stress response signaling pathway - cell viability counter screen (AID 1159517); further: series mostly up to about 61 µM; nearly all actives have a fitted effect of over 50% in size
In short: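 After overnight attachment, ESRE-bla HeLa cells were treated with Tox21 library compounds for 5 hr. CellTiter-Glo luminescence, read 30 min post-addition at room temperature, reported viability.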

[13] = qHTS assay to identify small molecule antagonists of the retinoid-related orphan receptor gamma (ROR-gamma) signaling pathway - cell viability counter screen (AID 1159520; active means well fitted curve in the direction sought with a large enough effect in the repeat runs; an effect the other way counts as inactive or inconclusive; further: nearly all actives have a fitted effect of over 50% in size)
In short: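 Cytotoxicity was read from cellular ATP (CellTiter-Glo luminescence) after 16 hr at 37 C with 1 uM doxycycline induction. The inducer was added 2 hr after compound transfer to Tet-on ROR gamma CHO cells.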

[14] = molecular target: Nuclear receptor ROR-gamma (Homo sapiens) (UniProt P51449); experiment: qHTS assay to identify small molecule antagonists of the retinoid-related orphan receptor gamma (ROR-gamma) signaling pathway (AID 1159521; active means well fitted curve in the direction sought with a large enough effect in the repeat runs; an effect the other way counts as inactive or inconclusive)
In short: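 Decreased RORE-driven luciferase luminescence indicates antagonism. Tet-on RORγ CHO cells received compound, then 1 uM final doxycycline 2 h later; signal read after 16 h incubation.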

[15] = qHTS assay to identify small molecule agonists of the AP-1 signaling pathway - cell viability counter screen (AID 1159525); further: nearly all actives have a fitted effect of over 55% in size
In short: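 Intracellular ATP by Cell Titer Glo luminescence (30 min, RT) in the same ME-180 AP-1-bla wells after the 5 h compound exposure at 37 °C. Normalised to tetra n-octyl ammonium bromide and DMSO controls.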

[16] = qHTS assay to identify small molecule agonists of the AP-1 signaling pathway (AID 1159526)
[17] = molecular target: Bile acid receptor (Homo sapiens) (UniProt Q96RI1); experiment: qHTS assay to identify small molecule antagonists of the farnesoid-X-receptor (FXR) signaling pathway (AID 743217; active means well fitted inhibition curve with a large enough effect in the signal ratio in the repeat runs, not every such curve was filed as active; the % refers to the signal ratio)
Sequence of Bile acid receptor (Homo sapiens) (Q96RI1 whole entry, looked up): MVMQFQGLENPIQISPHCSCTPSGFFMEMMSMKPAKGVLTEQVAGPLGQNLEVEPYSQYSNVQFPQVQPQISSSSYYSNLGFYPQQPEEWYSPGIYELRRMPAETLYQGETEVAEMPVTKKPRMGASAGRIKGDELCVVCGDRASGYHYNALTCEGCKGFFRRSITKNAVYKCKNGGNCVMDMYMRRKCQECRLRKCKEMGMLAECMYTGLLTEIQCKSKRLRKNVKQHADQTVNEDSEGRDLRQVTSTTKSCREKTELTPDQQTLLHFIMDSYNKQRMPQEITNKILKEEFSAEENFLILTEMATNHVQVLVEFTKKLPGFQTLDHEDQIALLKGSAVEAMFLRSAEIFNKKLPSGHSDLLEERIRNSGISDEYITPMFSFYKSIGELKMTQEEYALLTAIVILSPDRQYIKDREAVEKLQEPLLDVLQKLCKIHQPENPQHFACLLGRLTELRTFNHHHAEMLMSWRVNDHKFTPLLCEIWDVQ
In short: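 Test compounds are pin-transferred onto FXR-bla HEK 293T cells, then chenodeoxycholic acid is added at 50 uM final. After 16 h at 37 °C, LiveBLAzer B/G substrate is applied for 2 h at room temperature and fluorescence read.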

[18] = molecular target: Bile acid receptor (Homo sapiens) (UniProt Q96RI1); experiment: qHTS assay to identify small molecule agonists of the farnesoid-X-receptor (FXR) signaling pathway (AID 743220; active means well fitted activation curve with a large enough effect in the signal ratio in the repeat runs, not every such curve was filed as active; the % refers to the signal ratio)
In short: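 FXR-UAS-bla HEK 293T cells carrying a UAS-driven beta-lactamase reporter were plated for 5 h at 37C/5% CO2, then exposed to DMSO-dissolved Tox21 10K compounds for 16 h at 37C. A LiveBLAzer B/G FRET substrate was loaded for 2 h at room temperature before fluorescence reading.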

[19] = qHTS assay to identify small molecule agonists of the vitamin D receptor (VDR) signaling pathway - cell viability counter screen (AID 743224; active means well fitted curve in the direction sought with a large enough effect in the repeat runs; an effect the other way counts as inactive or inconclusive)
In short: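 CellTiter-Glo viability readout on VDR-bla cells, measured after 16 h of compound treatment at 37C in the same wells.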

[20] = qHTS assay to identify small molecule antagonists of the peroxisome proliferator-activated receptor delta (PPARd) signaling pathway - cell viability counter screen (AID 743213; active means well fitted curve in the direction sought with a large enough effect in the repeat runs; an effect the other way counts as inactive or inconclusive; further: nearly all actives have a fitted effect of over 50% in size)
In short: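 PPARd-bla HEK293H cells were treated with compounds plus agonist L165041 (300 nM final) for 17 h at 37 C. Viability was then read in the same wells by CellTiter-Glo luminescence after 30 min at room temperature.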

Measured: outcome

Cn1c(=O)c2[nH]c(Br)nc2n(C)c1=O
not listed: [17] | [18] | [19] | [20]
inactive: all other assays above

CN(C)CCCCl
not listed: [3] | [7] | [20]
inactive: all other assays above

CCCCCCCCCOC(=O)c1ccccc1C(=O)OCCCCCCCCC
not listed: [13]
inactive: all other assays above

COC(=O)c1ccccc1C(=O)O
not listed: [8] | [13] | [17] | [18] | [19] | [20]
inactive: all other assays above

Cc1cc(C)c(C(=O)O)c(C)c1
not listed: [2] | [3] | [6] | [7] | [8] | [13] | [17] | [18]
inactive: all other assays above

CCC[C@@H]1C[C@@H](C(=O)N[C@@H]([C@H]2O[C@H](SC)[C@H](O)[C@@H](O)[C@H]2O)[C@@H](C)O)N(C)C1
not listed: [4] | [6] | [7] | [13] | [17] | [18]
inactive: all other assays above

C=CCCCC
not listed: [6] | [7] | [13] | [17] | [18] | [20]
inactive: all other assays above

CO[C@@]1(NC(=O)Cc2cccs2)C(=O)N2C(C(=O)O)=C(COC(N)=O)CS[C@@H]21
inactive: [1] | [20] | [5] | [8] | [9] | [10] | [11] | [12] | [14] | [15] | [16]

O=NN(CCCl)C(=O)NC1CCCCC1
not listed: [4] | [5] | [6] | [7] | [13]
inactive: all other assays above

OCC(O)CN1CCN(c2ccccc2)CC1 (centres undefined)
not listed: [4] | [6] | [7] | [8] | [13] | [19] | [20]
inactive: all other assays above

CN(C)CCCO[C@@H]1[C@H]2OC(C)(C)O[C@H]2O[C@@H]1C(O)CO (some centres undefined)
not listed: [2] | [3] | [13] | [17] | [18] | [19]
inactive: all other assays above
